# Experimental data published in PubChem BioAssay (EPA / NIEHS).
# Inconclusive results are not listed. The source made the active and inactive calls. The calls were made as follows: active = hit-call score of the fitted dose curve at least 0.9, where 1 is the maximum; inconclusive = response in the unintended direction; inactive = score below 0.9.
# Target: Peroxisome proliferator-activated receptor gamma (Homo sapiens) (UniProt P37231)
# Assay: OT_PPARg_PPARgSRC1_0480: Odyssey Thera (OT) 8-hour Protein-Complementation Assay for Peroxisome Proliferator-activated Receptor Gamma / SRC-1 Co-activator (AID 2283387);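 also: nuclear to cytoplasmic split Venus YFP fluorescence ratio reporting PPARg SRC-1 interaction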
# Protocol: OT_PPARg_PPARgSRC1_0480 is a cell-based assay that uses HEK293T, a human kidney cell line, with measurements taken at 8 hours after chemical dosing in a 384-well plate.OT_PPARg_PPARgSRC1_0480 is one of one assay component(s) measured or calculated from the OT_PPARg_PPARgSRC1_0480 assay. It is designed to make measurements of protein fragment complementation, a form of binding reporter, as detected with fluorescence intensity signals by Protein-fragment Complementation technology.Data from the assay component OT_PPARg_PPARgSRC1_0480 was analyzed into 1 assay endpoint. This assay endpoint, OT_PPARg_PPARgSRC1_0480, was analyzed in the positive analysis fitting direction relative to DMSO as the negative control and baseline of activity. Using a type of binding reporter, measures of receptor for gain-of-signal activity can be used to understand the binding at the pathway-level as they relate to the gene PPARG. Furthermore, this assay endpoint can be referred to as a primary readout, because the performed assay has only produced 1 assay endpoint. To generalize the intended target to other relatable targets, this assay endpoint is annotated to the nuclear receptor intended target family, where the subfamily is non-steroidal.
# The OT PPARg/SRC-1 assay assessed receptor-chemical interactions using a rapidly maturing, intensely fluorescent mutant of YFP known as Venus, rationally dissected into two separate fragments. The fragments were obtained as follows: first, fragments coding for YFP1 and YFP2 (corresponding to amino acid residues 1-158 and 159-239 of the full length YFP, respectively) were generated by oligonucleotide synthesis (Blue Heron Biotechnology), and then PCR mutagenesis was used to generate the mutant fragments IFP1 and IFP2. Fusion constructs were transfected into HEK293T cells with a (Gly4Ser)2 linker between the PPARg/SRC-1 and YFP fragment genes to facilitate complementation when interacting proteins bring fragments into close proximity. The construct is transiently transfected in HEK293T cells 48 hours prior to treatment with test compounds. Cells are seeded into optical quality 384-well poly-D-lysine coated plates in MEM alpha medium (Invitrogen) supplemented with 10 percent FBS (Gemini Bio-Products) 1 percent penicillin and 1 percent streptomycin, and grown in 37C incubator equilibrated to 5 percent CO2. Cells are allowed to adhere for 24 hours prior to treatment with compounds of interest or controls for 8 hours. Cells are fixed in 4 percent formaldehyde and stained with Draq5 (BioStatus) to identify cells and subcellular compartment boundaries prior to signal detection. 8 Images per well were acquired on an Evotec Opera at 2 wavelengths (488 and 635nm), and the ratio of fluorescence in the nucleus relative to fluorescence in the cytoplasm (N/C Ratio) in the 488nm channel was calculated for a minimum of 350 cells per image.
# Chain of Peroxisome proliferator-activated receptor gamma (Homo sapiens) (P37231 whole entry, looked up): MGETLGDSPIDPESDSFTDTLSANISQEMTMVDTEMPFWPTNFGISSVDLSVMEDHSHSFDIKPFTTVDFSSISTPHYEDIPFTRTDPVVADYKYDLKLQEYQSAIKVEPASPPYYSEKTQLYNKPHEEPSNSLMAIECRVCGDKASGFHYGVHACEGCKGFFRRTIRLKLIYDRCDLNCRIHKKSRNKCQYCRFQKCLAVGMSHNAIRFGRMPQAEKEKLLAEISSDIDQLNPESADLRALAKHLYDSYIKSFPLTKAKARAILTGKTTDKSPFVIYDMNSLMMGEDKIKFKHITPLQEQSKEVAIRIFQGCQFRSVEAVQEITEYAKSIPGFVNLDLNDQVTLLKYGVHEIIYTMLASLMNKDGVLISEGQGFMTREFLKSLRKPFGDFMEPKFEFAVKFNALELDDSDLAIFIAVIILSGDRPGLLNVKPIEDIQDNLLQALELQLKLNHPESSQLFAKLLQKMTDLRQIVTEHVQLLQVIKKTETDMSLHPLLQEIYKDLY
row,Structure (SMILES),outcome
1,CCN(CC)CCO,inactive
2,O=P(OCCCl)(OCCCl)OCCCl,inactive
3,O=C(N[C@H](c1ccccc1)[C@@H]1CN2CCC1CC2)c1c(Cl)ccc(C(F)(F)F)c1Cl,inactive
4,C[N+](C)(C)CC1CO1 (stereo not given),inactive
5,CC(C)(OOC(C)(C)c1ccccc1)c1ccccc1,inactive
6,Clc1ccc(Cl)c(Cl)c1,inactive
7,CCCCCCCCOC(=O)c1ccc(C(=O)OCCCCCCCC)c(C(=O)OCCCCCCCC)c1,inactive
8,ClCCOCCCl,inactive
9,CCN(CC)N=O,inactive
10,c1ccc(C2CO2)cc1 (stereo not given),inactive
11,OCCCBr,inactive
12,Cc1ccc([N+](=O)[O-])cc1,inactive
13,OCCCl,inactive
14,CC(O)CCO (stereo not given),inactive
15,[O-][Cl+]O,inactive
16,Nc1ccc(Cc2ccc(N)cc2)cc1,inactive
17,Clc1ccccc1Cl,inactive
18,COc1cc(C=O)cc2c1[C@H](COC(N)=O)[C@]1(OC(C)=O)ON2C[C@H]2[C@@H]1N2C(C)=O,inactive
19,OCCOCCO,inactive
20,Brc1ccc(Oc2ccccc2)cc1,inactive

row,Structure (SMILES),outcome
1,O=C(Oc1ccc(Br)cc1)N1CCN2CCC1CC2,inactive
2,Cc1ccc(N=C=O)cc1N=C=O,inactive
3,CNC(=O)Oc1cccc2c1OC(C)(C)C2,inactive
4,O=[N+]([O-])c1ccc(Oc2ccc(Cl)cc2Cl)cc1,inactive
5,Nc1ccc(Oc2ccc(N)cc2)cc1,inactive
6,Cc1ccc(N)cc1,inactive
7,COC(=O)Nc1nc2ccccc2[nH]1,inactive
8,CS(=O)(=O)NC(=O)c1cc(Oc2ccc(C(F)(F)F)cc2Cl)ccc1[N+](=O)[O-],inactive
9,Cc1cc(N=Nc2ccccc2C)ccc1N,inactive
10,Nc1ccc([N+](=O)[O-])cc1,inactive
11,N#CC(Br)(Br)C(N)=O,inactive
12,C=CCc1ccc2c(c1)OCO2,inactive
13,Clc1ccc(C(c2ccc(Cl)cc2)C(Cl)(Cl)Cl)cc1,inactive
14,CC(C)COC(=O)c1ccccc1C(=O)OCC(C)C,inactive
15,COC(=O)c1ccccc1N,inactive
16,O=[N+]([O-])C(Br)(CO)CO,inactive
17,Nc1ccc(N=Nc2ccccc2)cc1,inactive
18,c1ccc(N=Nc2ccccc2)cc1,inactive
19,CC(C)N(Cc1ccccc1)C(=O)C(C)(C)C,inactive
20,CCCCC(CC)COC(=O)c1ccc(C(=O)OCC(CC)CCCC)c(C(=O)OCC(CC)CCCC)c1 (stereo not given),inactive
